Source: PubChem BioAssay
FEN1 inh-1 = inhibitors of human flap endonuclease 1. Recombinant FEN1 flap cleavage, fluorescence, 15 min. P39748. AID 588795. hit rate 0.35% among 390,000. Potency, µM (doses to about 114 µM), actives largely listed as inhibitors; also: nearly all actives have a fitted effect of over 65% in size
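Quantitative HTS format: each compound was titrated, incubated with 10 nM nuclease for 15 min at room temperature, then challenged with flap substrate at 50 nM final. Signal change over 15 min gave concentration–effect curves.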
Pol eta inh-1 = inhibitors of human DNA polymerase eta; recombinant Pol eta, fluorescent DNA replication assay; hit rate 1.2% among 390,000; AID 588591; Potency, µM (highest dose often 114 µM), most hits filed as inhibitors; Q9Y253
Target sequence (Q9Y253 whole entry, looked up): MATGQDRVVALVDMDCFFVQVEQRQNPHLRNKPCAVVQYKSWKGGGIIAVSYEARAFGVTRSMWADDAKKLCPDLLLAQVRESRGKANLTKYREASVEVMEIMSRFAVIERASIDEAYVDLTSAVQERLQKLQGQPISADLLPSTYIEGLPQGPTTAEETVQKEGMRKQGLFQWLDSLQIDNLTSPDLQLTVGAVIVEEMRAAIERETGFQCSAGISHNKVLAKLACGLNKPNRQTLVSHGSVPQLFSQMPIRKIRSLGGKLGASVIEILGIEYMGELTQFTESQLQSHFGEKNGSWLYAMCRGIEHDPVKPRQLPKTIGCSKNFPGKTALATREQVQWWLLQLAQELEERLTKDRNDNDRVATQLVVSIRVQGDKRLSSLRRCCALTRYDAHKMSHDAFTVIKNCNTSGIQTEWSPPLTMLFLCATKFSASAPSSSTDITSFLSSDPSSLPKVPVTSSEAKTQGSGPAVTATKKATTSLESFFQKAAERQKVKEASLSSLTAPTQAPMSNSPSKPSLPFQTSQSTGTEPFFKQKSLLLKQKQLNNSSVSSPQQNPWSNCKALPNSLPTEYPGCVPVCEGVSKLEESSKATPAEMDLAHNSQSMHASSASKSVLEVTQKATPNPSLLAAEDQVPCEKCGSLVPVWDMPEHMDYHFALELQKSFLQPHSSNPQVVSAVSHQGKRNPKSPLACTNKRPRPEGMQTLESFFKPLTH
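Pol eta at 10 nM preincubated with compounds 15 min at room temperature; reaction started with fluorescent substrate (50 nM final) and read kinetically at 0 and 10 min.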
POLB inh = inhibitors of human DNA polymerase beta | P06746 | Pol beta primer extension/strand displacement, fluorescence kinetic | Potency, µM (top dose mostly 114 µM), usual class: inhibitors | hit rate 1.3% among 340,000 | AID 485314
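Reaction started by 50 nM substrate onto compound-treated Pol beta (10 nM, 15 min preincubation, room temperature); plates read at 0 min and 10 min. Normalized concentration-effect data fitted by four-parameter Hill equation.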
Pol kappa inh-1 = inhibitors of human DNA polymerase kappa; Q9UBT6; purified Pol kappa, fluorescent DNA synthesis assay, 10 min; Potency, µM (top dose mostly 107 µM), hits mostly inhibitors; hit rate 0.53% among 400,000; AID 588579
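10 nM Pol kappa was preincubated with compounds for 15 min at room temperature. Reaction started with 50 nM (final) substrate. Fluorescence read kinetically at 0 and 10 min.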
WRN helicase inh-1 = blocks human WRN helicase; AID 651768; Q14191; WRN helicase unwinding, fluorescent forked duplex, kinetic; Potency, µM (highest dose often 114 µM), hits mostly inhibitors; hit rate 0.46% among 360,000; also: nearly all actives have a fitted effect of over 55% in size
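Primary qHTS, 1536-well format. 20 nM WRN + compound, 15 min RT; start with 100 nM forked fluorophore/quencher duplex, 2 mM ATP (final); kinetic read ex 525/em 598 nm.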
POLI inh = DNA polymerase iota (human) inhibition; Pol iota fluorescent replication assay, 10 min; Potency, µM (top dose mostly 115 µM), hits mostly inhibitors; hit rate 1% among 390,000
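Fluorescent replication assay read twice, at 0 min and 10 min after adding 50 nM (final) substrate. Enzyme (10 nM) and compounds were first incubated 15 min at room temperature; enzyme-free buffer wells were negative controls.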
PGK validate = validation of Trypanosoma brucei phosphoglycerate kinase inhibitors. shares compounds with Pol kappa inh-1. Potency, µM (doses to about 57.5 µM), most hits filed as inhibitors. TbPGK coupled GAPDH assay, Kinase-Glo luminescence. hit rate 79% among 500. AID 686980; also: nearly all actives have a fitted effect of over 65% in size
POLI cherry-pick = Confirm cherry-picked inhibitors of human polymerase iota | shares compounds with Pol kappa inh-1 | Pol iota primer extension, TAMRA/BHQ fluorescence | Potency, µM, most hits filed as inhibitors | hit rate 77% among 1,500 | AID 720496
Pol kappa inh-2 = confirmation of human DNA polymerase kappa inhibitors; shares compounds with Pol eta inh-1; purified Pol-kappa, fluorescent strand-displacement substrate; Potency, µM, usual class: inhibitors; hit rate 76% among 920
Pol eta inh-2 = confirmation of human DNA polymerase eta inhibitors | Pol eta primer extension, TAMRA/BHQ fluorescence, 10 min | shares compounds with Pol eta inh-1 | hit rate 64% among 2,600 | AID 720502 | Potency, µM, usual class: inhibitors
FEN1 inh-2 = confirmation of human FEN1 inhibitors; shares compounds with FEN1 inh-1; FEN1 flap cleavage, TAMRA/BHQ2 fluorogenic DNA substrate; Potency, µM, actives largely listed as inhibitors; hit rate 79% among 880; AID 720498; also: nearly all actives have a fitted effect of over 60% in size
WRN helicase inh-2 = confirmation of human WRN helicase inhibitors; Potency, µM (highest dose often 57.1 µM), usual class: inhibitors; WRN helicase DNA unwinding, fluorescence kinetic; shares compounds with WRN helicase inh-1; hit rate 63% among 610; also: nearly all actives have a fitted effect of over 65% in size
TO displacement = counter-screen for WRN helicase inhibitors: DNA binding; shares compounds with WRN helicase inh-1; thiazole orange DNA binding displacement, fluorescence; Potency, µM (doses to about 57.1 µM), most hits filed as inhibitors; hit rate 10% among 610; AID 720499;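 also: drop in dye fluorescence marks compound binding to DNA; nearly all actives have a fitted effect of over 60% in size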
BLM helicase inh = counter-screen for WRN helicase inhibitors: human BLM helicase inhibition | shares compounds with WRN helicase inh-1 | Recombinant BLM helicase DNA unwinding, red fluorescence | Potency, µM (titrated, usually from 57.1 µM), hits mostly inhibitors | hit rate 60% among 610 | AID 720503; also: nearly all actives have a fitted effect of over 60% in size
Numbers stand for hits; 0 = inactive; ? = inconclusive; - = no result given; [ ] = dose if it differs, or a comment. Rows were chosen to be rich in hits. Some 2.4% of all compounds tested hit in one or more screens of this group. Calls follow the shape of the dose curve; as a rule, active = well fitted curve in the direction sought with a large enough effect; inconclusive = small, poorly fitted or top-dose-only effect, or another doubt; inactive = no such curve, though single readings can be large; an effect the other way counts as inactive or inconclusive.

SMILES	FEN1 inh-1	Pol eta inh-1	POLB inh	Pol kappa inh-1	WRN helicase inh-1	POLI inh	POLI cherry-pick	Pol eta inh-2	FEN1 inh-2	WRN helicase inh-2	TO displacement	BLM helicase inh	others
COc1ccc(OC)c(N2C(=O)[C@@H]3C(c4ccccc4Cl)=NO[C@@H]3C2=O)c1	50µM	1.3µM	0	20µM	40µM	3.5µM	17	17	-	22µM	?	17µM	PGK validate=5.8µM
Cc1c(Br)c(=O)oc2c(Br)c(O)c(O)cc12	28µM	3.2µM	4.5µM	22µM	16µM	13µM	24	5.4	30	3.8µM	?	3.4µM	PGK validate=6.5µM
O=C(O)CSc1cc(C(=O)c2ccccc2O)cn2c(=O)c3c4c(sc3nc12)CCCC4	?	?	?	45µM	45µM	?	27	?	48	9.6µM	?	3.4µM
COC(=O)C1N2C(=O)N(C)[C@H](C(=O)OC)[C@H]2SC1(C)C (stereo partly specified)	0	-	-	0	-	0	-	-	-	-	-	-
C/C(=C(/CCO)SS/C(CCO)=C(\C)N(C=O)Cc1cnc(C)nc1N)N(C=O)Cc1cnc(C)nc1N	-	-	-	0[19.4 µM]	-	-	-	-	-	-	-	-
Nc1nc2c(s1)CCc1c-2cnn1-c1ccccc1	17.8µM	79.4µM	?	0	0	14.1µM	23.8	67.5	-	30.4µM	0	30.4µM
Cc1ccc(OCC(=O)c2c(N)n(C)c(=O)n(C)c2=O)c([N+](=O)[O-])n1	?	11µM	-	35µM	45µM	10µM	34	30	-	17µM	0	4.8µM	Pol kappa inh-2=11
O=C(O)c1cccc(-n2cccc2/C=N/O)c1	?	3.16µM	12.6µM	35.5µM	?	11.2µM	18.9	30.1	-	24.1µM	0	19.2µM
COc1ccc(S(=O)(=O)N2CCN(C(=O)c3cc4c(s3)CCC4)CC2)cc1	44.7µM	2.24µM	-	28.2µM	35.5µM	2.82µM	2.99	7.57	75.7	7.64µM	?	1.08µM	Pol kappa inh-2=2.99
O=C(O)c1cc(-c2ccc(/C=C3\NC(=O)N(c4ccc(Cl)cc4)C3=O)o2)ccc1Cl	?	3.5µM	6.3µM	10µM	35µM	10µM	21	5.4	-	6.8µM	?	24µM	PGK validate=21µM;Pol kappa inh-2=17
CCCc1ccc(C(=O)O)cc1	-	-	-	0	-	-	-	-	-	-	-	-
Cc1cc(OC(C)C(=O)NC(Cc2c[nH]c3ccc(O)cc23)C(=O)O)c2c(C)c(C)c(=O)oc2c1 (stereo unspecified)	0	?	?	0	0[11.6 µM]	?	-	?	-	-	-	-
c1ccc(-c2nc3ccccc3c3nc4ccccc4n23)cc1	0	?	0	0	0	0	-	-	-	-	-	-
CCOC(=O)C1=C(CN(CC)Cc2ccccc2)NC(=O)NC1c1ccc(OC(C)C)cc1 (stereo unspecified)	0	0	0	0	-	0	-	-	-	-	-	-
O=C(Nc1cc(SCC(O)CO)cc([N+](=O)[O-])c1)c1ccc(-n2cnnn2)cc1 (stereo unspecified)	0	0	?	0	?	?	-	-	-	?	0	?
CC(=O)C1CCC2C3CC=C4CC(SC(=N)N)CCC4(C)C3CCC12C (stereo unspecified)	?	0	-	0	0	0	-	-	?	-	-	-
